This excerpt belongs to a sample that is enriched for hits.
CHX counter = Cycloheximide Counterscreen for Small Molecule Inhibitors of Shiga Toxin | cell reporter, cycloheximide protein synthesis inhibition counterscreen | max response, % | hit rate 12% among 300,000 | AID 2314, 2010; in the data active = max response mostly above about 13%, no sharp cut-off; inactive = mostly below about 14%; note: read at 38.3 µM for the half of the compounds with a filed dose
Sm TGR inh = qHTS Assay for the Inhibitors of Schistosoma Mansoni Peroxiredoxins; Potency, µM (top dose mostly 114 µM), usual class: inhibitors; purified TGR, DTNB reduction, TNB absorbance 405 nm; hit rate 3% among 360,000; note: nearly all actives have a fitted effect of over 60% in size
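Kinetic colorimetric format: TGR-catalysed, NADPH-driven DTNB reduction monitored via TNB absorbance. Enzyme dispensed at 20 nM; compound exposure 15 min at room temperature before reaction start.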
LmPK inhibitor = qHTS Assay for Inhibitors of Leishmania Mexicana Pyruvate Kinase (LmPK). Q27686. purified LmPK, Kinase-Glo ATP luminescence, 1 h. Potency, µM (doses to about 57.5 µM), actives largely listed as inhibitors. hit rate 0.37% among 290,000. AID 1721, 2009
Target sequence (Q27686 whole entry, looked up): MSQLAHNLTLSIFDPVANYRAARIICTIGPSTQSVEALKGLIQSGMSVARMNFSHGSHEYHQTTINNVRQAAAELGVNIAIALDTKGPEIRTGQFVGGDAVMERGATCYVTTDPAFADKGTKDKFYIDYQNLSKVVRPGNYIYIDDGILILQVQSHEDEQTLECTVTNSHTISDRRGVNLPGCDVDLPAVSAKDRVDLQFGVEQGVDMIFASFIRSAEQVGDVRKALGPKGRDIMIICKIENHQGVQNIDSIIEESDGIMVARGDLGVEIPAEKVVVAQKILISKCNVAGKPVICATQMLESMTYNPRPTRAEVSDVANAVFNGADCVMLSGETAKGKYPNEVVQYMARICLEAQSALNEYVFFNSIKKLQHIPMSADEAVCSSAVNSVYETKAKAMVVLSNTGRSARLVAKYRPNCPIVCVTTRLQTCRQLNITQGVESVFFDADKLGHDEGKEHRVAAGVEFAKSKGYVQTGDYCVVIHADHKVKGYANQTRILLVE
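Kinase-Glo luminescence read after 1 h RT reaction of 0.1 nM LmPK with 0.5 mM PEP and 0.1 mM ADP. Activity scaled between uninhibited and enzyme-free controls.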
Giardia FBPA inh = qHTS Assay for Inhibitors of Fructose-1,6-bisphosphate Aldolase from Giardia Lamblia; A8B2U2; purified Giardia FBPA; Potency, µM (doses to about 59.6 µM), usual class: inhibitors; hit rate 0.71% among 290,000; AID 2451, 2010; note: nearly all actives have a fitted effect of over 55% in size
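Giardia FBPA (40 nM reagent) was preincubated 10 min at RT with compound (up to 57.5 uM final), then substrate plus GAPDH/TPI/NAD/arsenate coupling system with diaphorase/resazurin was added; resorufin fluorescence (525/598 nm) was read after 20 min.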
Shiga inhibitor = A qHTS for Small Molecule Inhibitors of Shiga Toxin. Vero cells, Shiga toxin protein synthesis inhibition reporter. inhibition, % at 38.7 µM. hit rate 9.2% among 290,000; in the data active = inhibition mostly above about 28%, no sharp cut-off; inactive = mostly below about 43%
TbPYK inhibitor = qHTS of Trypanosoma Brucei Inhibitors; hit rate 0.12% among 410,000; Potency, µM (highest dose often 76.8 µM), most hits filed as inhibitors; pyruvate kinase (Trypanosoma brucei), Q57TT1; TbPYK enzyme, Kinase-Glo Plus ATP luminescence, 45 min; note: nearly all actives have a fitted effect of over 50% in size
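Enzyme and substrate buffer are dispensed first and compound is pin-transferred. ADP at 130 uM final then starts the reaction, which runs 45 min at room temperature. Detection reagent is added for 10 min before luminescence is imaged.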
Of the large screens only hits and unclear results are named; the others gave an inactive call. Unless noted, calls come from the whole dose curve; as a rule, active = well fitted curve in the direction sought with a large enough effect; inconclusive = small, poorly fitted or top-dose-only effect, or another doubt; inactive = no such curve, though single readings can be large; an effect the other way counts as inactive or inconclusive.

Cc1cccc(-n2cnc3cc(C(=O)NCc4ccccc4Cl)ccc32)c1	none (no result: CHX counter, LmPK inhibitor, Giardia FBPA inh, Shiga inhibitor)
CCCCCCOC(=O)c1ccc(OC(=O)c2cccnc2)cc1	CHX counter 32.2, Shiga inhibitor 58.1
S=c1[nH]nc(Cc2cccs2)n1-c1cccc2ccccc12	LmPK inhibitor 7.9µM, TbPYK inhibitor inconclusive
Nc1cc(-c2cccc([N+](=O)[O-])c2)[nH]n1	CHX counter 16
Cc1ccc(Nc2c3c(nc4ccccc24)CCC3)cc1F	none (no result: CHX counter, LmPK inhibitor, Giardia FBPA inh, Shiga inhibitor)
O=C(/C=C/c1ccc(Br)o1)NCCCN1CCOCC1	Sm TGR inh 4.5µM
COc1cc(CNc2nc3ccccc3[nH]2)cc(OC)c1OC	none
Cc1cs/c(=N\N=C2CCCCC2)n1Cc1ccco1	CHX counter 34, Shiga inhibitor 69
CC(Oc1ccc(Cl)cc1Cl)C(=O)Nc1ccc(O)cc1 (configuration not stated)	Giardia FBPA inh inconclusive
COc1cccc(Nc2nc(N)nc(CCl)n2)c1	CHX counter 57, Sm TGR inh 20µM, Shiga inhibitor 146
CC(=O)c1sc(NC(=O)CSCc2c(C)noc2C)nc1-c1ccccc1	none (no result: CHX counter, LmPK inhibitor, Giardia FBPA inh, Shiga inhibitor)
CSc1ncc(C(=O)Nc2ccc(Cl)cc2)c(C)n1	Shiga inhibitor 39
CN[C@H](C)Cc1ccccc1	none (no result: CHX counter, Sm TGR inh, LmPK inhibitor, Giardia FBPA inh, Shiga inhibitor)
COc1ccc(CC(C)Nc2cccc(SC)c2)cc1 (configuration not stated)	Giardia FBPA inh inconclusive
COc1cccc(CNC(=O)C2CCN(S(=O)(=O)c3c(C)noc3/C=C/c3cccs3)CC2)c1	none (no result: CHX counter, LmPK inhibitor, Giardia FBPA inh, Shiga inhibitor)
CC1CC2C3CCC4=CC(=O)C=CC4(C)[C@@]3(F)C(O)CC2(C)[C@@]1(O)C(=O)CCl (some centres not stated)	none (no result: CHX counter, Sm TGR inh, LmPK inhibitor, Giardia FBPA inh, Shiga inhibitor)
CC(C)CNC(=S)NC(=O)c1ccc(Cl)cc1Cl	CHX counter 43, Sm TGR inh inconclusive, Shiga inhibitor 54
CC(C)N1CCC2(CC1)N=C(c1ccc3c(c1)OCO3)CC(c1cc(Cl)ccc1O)N2 (configuration not stated)	CHX counter 47, Sm TGR inh inconclusive, Shiga inhibitor 43
COc1ccc(/C=N/c2oc(C)c(C)c2C#N)c(OC)c1	Sm TGR inh 50µM
CC(C)c1ccc2oc(-c3ccc(N)cc3)nc2c1	CHX counter 42, Shiga inhibitor 117
COc1ccccc1CNC(=O)CCn1c(=O)c2ccccc2n(CC(=O)Nc2ccc(C)cc2Cl)c1=O	none (no result: CHX counter, LmPK inhibitor, Giardia FBPA inh, Shiga inhibitor)
O=C(/C=C/Nc1ccc(F)cc1)c1ccco1	CHX counter 35, LmPK inhibitor 13µM, Shiga inhibitor 67
